# Measured values from PubChem BioAssay (NCI).
# This is part of a sample that, as a whole, favours compounds with a hit. Of some 83,000 tested, about 20% had one in any assay.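 Activity criterion: percent growth below 10, measured after cells in 96-well plates were exposed to a single compound concentration for 48 hours.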 Calls of active or inactive are those of the source.
# Test system: COLO 205 colon
# Experiment: NCI-60 one-dose screen, 48 h (100 = growth as untreated, 0 = no growth, -100 = all killed)
# Conditions: 10 µM
row,Compound,growth
1,Fc1ccc(C2=NN(c3ccccc3)C(c3sc(N(CCCl)CCCl)nc3Cl)C2)cc1 (stereo not drawn),88.6% (inactive)
2,CC[C@H](C)[C@H](NC(=O)Nc1ccccc1)C(=O)N(C)[C@H](C[C@@H](OC(C)=O)c1nc(C(=O)N[C@@H](Cc2ccccc2)C[C@H](C)C(=O)OC)cs1)C(C)C,-51.8% (active)
3,O=[As]c1ccc(C(=O)c2ccc(Oc3ccccc3)cc2)cc1 (stereo not drawn),-89.2% (active)
4,Cc1cc(NC(=O)NCCOc2ccc(N3C(N)=NC(N)=NC3(C)C)cc2Cl)ccc1S(=O)(=O)F,35.3% (inactive)
5,C=CCc1ccc(OC(=O)Cc2ccccc2)c(OC)c1,103% (inactive)
6,CC(C)(O)/C=C/C(=O)[C@](C)(O)[C@H]1[C@H](O)C[C@@]2(C)[C@@H]3CC=C4[C@@H](C=C(O)C(=O)C4(C)C)[C@]3(C)C(=O)C[C@]12C,-52.3% (active)
7,C[C@]12CCc3sc(-c4ccc(Cl)cc4)nc3C1=CC[C@@H]1[C@@H]2CC[C@]2(C)C(=O)CC[C@@H]12,97.2% (inactive)
8,C=CCC1(CC)C(=O)NC(=S)NC1=O,97.3% (inactive)
9,NC(Cc1ccc2c(c1)OCO2)c1ccc2c(c1)OCO2 (stereo not drawn),99.9% (inactive)
10,O=C(CF)N(O)c1ccc(/C=C/c2ccccc2)cc1,68.8% (inactive)
11,COc1ccc(/C=C(/C(=O)N2CCCC2)c2cc(OC)c(OC)c(OC)c2)cc1N,5.31% (active)
12,Nc1c(Br)cc([N+](=O)[O-])cc1[N+](=O)[O-],116% (inactive)
13,Oc1ccc(O)c2c1C1(Cl)C(Cl)=C(Cl)C2(Cl)C1(Cl)Cl,72% (inactive)
14,CCCCNCCc1ccccn1,117% (inactive)
15,CNC(=O)Oc1cccc(OC)c1,119% (inactive)
16,NC(=O)SCC(=O)Nc1ccc([As](=O)(O)O)cc1,75.6% (inactive)
17,C[C@]12CC[C@H]3[C@@H](C[C@@H]4N=C(c5ccc(O)cc5)S[C@@]45C[C@H](O)CC[C@]35C)[C@@H]1CC[C@@H]2O,77.7% (inactive)
18,CC1(C)N=C(N)N=C(N)N1c1ccc(CCCCc2ccc(S(=O)(=O)F)cc2)cc1,41.9% (inactive)
19,Nc1c(Br)cc2c3c(cccc13)-c1ccccc1-2,88.2% (inactive)
20,CC(C)C1c2ccc(O)cc2Oc2nc(N)c(C#N)c(N)c21 (stereo not drawn),109% (inactive)
21,c1ccc2nc(OCCN3CC3)ccc2c1,68.1% (inactive)
22,CC1(C)N=C(N)N=C(N)N1c1ccc(CNC(=O)Nc2ccc(S(=O)(=O)F)c(Cl)c2)c(Cl)c1,37.1% (inactive)
23,CC1COC(=O)C1 (stereo not drawn),102% (inactive)
24,C[CH2][Pb]([CH2]C)([CH2]C)[O]C(=O)COc1ccccc1,1.67% (active)
25,COc1ccc(/C=C\c2cc(OC)c(OC)c(OC)c2)cc1N/C=C\C(=O)c1c[nH]c2ccccc12,-65.6% (active)
26,CCCC(C)(C)c1ccc2c(c1)OC(C)(C)[C@@H]1CC=C(C)C[C@@H]21,107% (inactive)
27,OC1(c2ccc(Cl)cc2Cl)c2ccccc2C2=NCCN21 (stereo not drawn),90.6% (inactive)
28,CC1(CF)NC(=O)NC1=O (stereo not drawn),114% (inactive)
29,O=C(Nc1ccc(S(=O)(=O)F)cc1)Oc1ccccc1,110% (inactive)

# Test system: DU-145 prostate
# Experiment: as above
# Conditions: 10 µM unless noted
row,Compound,growth
1,Fc1ccc(C2=NN(c3ccccc3)C(c3sc(N(CCCl)CCCl)nc3Cl)C2)cc1 (stereo not drawn),109% (inactive)
2,CC[C@H](C)[C@H](NC(=O)Nc1ccccc1)C(=O)N(C)[C@H](C[C@@H](OC(C)=O)c1nc(C(=O)N[C@@H](Cc2ccccc2)C[C@H](C)C(=O)OC)cs1)C(C)C,-3.41% (active)
3,CC(=O)O[C@H]1CCC2(C)C(=CCC3C2CCC2(C)/C(=N/OC(=O)c4ccc(N(CCCl)CCCl)cc4)CCC32)C1 (stereo partly drawn),78.7% (inactive)
4,O=C(N/N=C/c1ccc(N(CCCl)CCCl)cc1)c1cc(=O)[nH]c(=O)[nH]1,91.4% (inactive)
5,O=[As]c1ccc(C(=O)c2ccc(Oc3ccccc3)cc2)cc1 (stereo not drawn),-94% (active)
6,O=[N+]([O-])c1cc([N+](=O)[O-])c(Cl)c(Cl)c1Cl,-27.2% (active)
7,Cc1cc(NC(=O)NCCOc2ccc(N3C(N)=NC(N)=NC3(C)C)cc2Cl)ccc1S(=O)(=O)F,34.4% (inactive)
8,COc1ccc2c(c1)NC1=C(C(=O)OC1)C2c1cc(OC)c(OC)c(OC)c1 (stereo not drawn),-24.7% (active)
9,C=CCc1ccc(OC(=O)Cc2ccccc2)c(OC)c1,111% (inactive)
10,CC(C)(O)/C=C/C(=O)[C@](C)(O)[C@H]1[C@H](O)C[C@@]2(C)[C@@H]3CC=C4[C@@H](C=C(O)C(=O)C4(C)C)[C@]3(C)C(=O)C[C@]12C,-40.2% (active)
11,C[C@]12CCc3sc(-c4ccc(Cl)cc4)nc3C1=CC[C@@H]1[C@@H]2CC[C@]2(C)C(=O)CC[C@@H]12,43.6% (inactive)
12,C=CCC1(CC)C(=O)NC(=S)NC1=O,103% (inactive)
13,NC(Cc1ccc2c(c1)OCO2)c1ccc2c(c1)OCO2 (stereo not drawn),116% (inactive)
14,O=C(CF)N(O)c1ccc(/C=C/c2ccccc2)cc1,1.13% (active)
15,COc1ccc(/C=C(/C(=O)N2CCCC2)c2cc(OC)c(OC)c(OC)c2)cc1N,24.6% (inactive)
16,Nc1nc(N)c(-c2ccc(Cl)c(Cl)c2)c(/C=C/c2ccc(S(=O)(=O)F)cc2)n1,96.7% (inactive)
17,Nc1c(Br)cc([N+](=O)[O-])cc1[N+](=O)[O-],101% (inactive)
18,Oc1ccc(O)c2c1C1(Cl)C(Cl)=C(Cl)C2(Cl)C1(Cl)Cl,63.2% (inactive)
19,CN(C)P1(N(C)C)=NP(N(C)C)(N(C)C)=NP(N(C)C)(N(C)C)=N1,110% (inactive)
20,CCCCNCCc1ccccn1,113% (inactive)

row,Compound,growth
1,CNC(=O)Oc1cccc(OC)c1,115% (inactive)
2,C=C=[CH][Sn]([c]1ccccc1)([c]1ccccc1)[c]1ccccc1,-91.1% (active)
3,NC(=O)SCC(=O)Nc1ccc([As](=O)(O)O)cc1,101% (inactive)
4,C[C@]12CC[C@H]3[C@@H](C[C@@H]4N=C(c5ccc(O)cc5)S[C@@]45C[C@H](O)CC[C@]35C)[C@@H]1CC[C@@H]2O,63.8% (inactive)
5,CC1(C)N=C(N)N=C(N)N1c1ccc(CCCCc2ccc(S(=O)(=O)F)cc2)cc1,31.8% (inactive)
6,Nc1c(Br)cc2c3c(cccc13)-c1ccccc1-2,70% (inactive)
7,COc1cc2c(cc1OC)CN(C)C(C)C2 (stereo not drawn),109% (inactive)
8,CC(C)C1c2ccc(O)cc2Oc2nc(N)c(C#N)c(N)c21 (stereo not drawn),115% (inactive)
9,c1ccc2nc(OCCN3CC3)ccc2c1,98.6% (inactive)
10,CC1(C)N=C(N)N=C(N)N1c1ccc(CNC(=O)Nc2ccc(S(=O)(=O)F)c(Cl)c2)c(Cl)c1,31.7% (inactive)
11,c1ccc(-c2ccc3ccccc3[o+]2)cc1,98.9% (inactive)
12,CSc1ccccc1NP1(=O)OCC(C)([N+](=O)[O-])CO1 (stereo not drawn),109% (inactive)
13,CC1COC(=O)C1 (stereo not drawn),104% (inactive)
14,C[CH2][Pb]([CH2]C)([CH2]C)[O]C(=O)COc1ccccc1,-6.43% (active)
15,COc1ccc(/C=C\c2cc(OC)c(OC)c(OC)c2)cc1N/C=C\C(=O)c1c[nH]c2ccccc12,3.53% (active)
16,CCCC(C)(C)c1ccc2c(c1)OC(C)(C)[C@@H]1CC=C(C)C[C@@H]21,108% (inactive)
17,OC1(c2ccc(Cl)cc2Cl)c2ccccc2C2=NCCN21 (stereo not drawn),109% (inactive)
18,CC1(CF)NC(=O)NC1=O (stereo not drawn),116% (inactive)
19,O=C(Nc1ccc(S(=O)(=O)F)cc1)Oc1ccccc1,103% (inactive)
